Assay results reported in ChEMBL document CHEMBL3988442, “University of Dundee, Small-Polar-MMV Screening Library” (2021).
Hit rate of the full screen: of about 48,000 compounds, about 13,000 (27%) showed an effect of 50% or more. The list shows a part of the results.

Each compound was assayed on Wolbachia pipientis (assay: Anti-Wolbachia Cell-Based Screen). Settings: 5 µM.
Type: functional
Parameters: scale not given: in the data most compounds retested in dose-response had high values

| SMILES | Percent Effect [%] |
| --- | --- |
| CC(C)c1nnc(NC(=O)NC2CCOc3ccccc32)s1 (stereo not drawn) | -12.43 |
| CC(=O)NCCN1CCC(c2cccs2)CC1 | -11.86 |
| CCCc1nc(CN(CC)C(=O)c2ccc3ncsc3c2)no1 | -3.567 |
| Cc1cc(N[C@H](CO)c2ccccc2)n2nc(C)cc2n1 | 1.495 |
| COc1ccnc(N2CCN(C(=O)c3csc(C(C)C)n3)CC2)n1 | -5.502 |
| Cc1ccc(CN2Cc3ccccc3O[C@]3(CC[C@H](CO)CC3)C2)o1.Cl | 111.4 |
| Cc1oc(C)c(C(=O)NCc2cccc(C(N)=O)c2)c1C | 95.24 |
| Cc1ccc(C(=O)NCCCC2(C3OCCO3)CCOCC2)cc1C | -3.842 |
| CCSCCC(C)N(C)C(=O)c1cc(C)on1 (stereo not drawn) | -12.53 |
| Cn1cc(CN2CCc3ncnc(N4CCCC4)c3CC2)cn1 | 6.266 |
| Cn1c(C2CC2)nc2c1CCN(CCOc1ccc(C#N)cc1)C2 | -1.848 |
| CC(=O)Nc1nc(CN2CCn3c(nnc3C(C)C)C2)cs1 | 134.2 |
| CC(C)NC1CCc2[nH]c(=O)ccc2C1.O=C(O)C(F)(F)F (stereo not drawn) | 105.5 |
| Cc1nc(NS(=O)(=O)c2cc(C)c(Br)cc2C)no1 | 12.58 |
| COC(=O)c1sc(C(F)(F)F)cc1OC | 102.8 |
| COc1cccc(S(=O)(=O)CCN2CCCCC2)c1 | 0.4821 |
| N#CCCN(C(=O)CN1CCCC1c1ccccc1Cl)c1ccccc1 (stereo not drawn) | -18.96 |
| CCN1CC2(CCN(C(=O)N(C)C)CC2)COc2ccccc2S1(=O)=O | 88.03 |
| Cc1cc(C)n2nc(CC(=O)N3CC[C@H]4NCCC[C@]4(CO)C3)nc2n1 | 5.114 |
| O=C(CCC1CCCO1)NCCCO (stereo not drawn) | -3.139 |
| CCc1nc(CNC2CCN(c3ccc(OC)cc3)CC2)cs1 | -5.711 |
| CC(C)N(C)Cc1nnc2n1CCN(CC1CC1)CC2.O=C(O)C(F)(F)F.O=C(O)C(F)(F)F | 9.045 |
| CN1CCN(Cc2cn3c(n2)CN(CC2CC2)CC3)CC1 | 0.4207 |
| Cc1nc(N2CCCC2)nc2c1CCN(Cc1ccsc1)CC2.O=C(O)C(F)(F)F | 4.858 |
| NC(=O)C1CCN(C(=O)c2cc(S(=O)(=O)N3CCCCC3)cs2)CC1 | 2.088 |

| SMILES | Percent Effect [%] |
| --- | --- |
| COc1ccc(C(=O)N2CCO[C@H]3[C@@H](OCC4CC4)CC[C@@H]32)cc1F | -14.51 |
| Cc1cc(C)n(C2CCCN(C(=O)CCNc3ncccn3)C2)n1 (stereo not drawn) | 114.6 |
| Cc1ncc(C(=O)N2C[C@H](CO)C[C@H](CN3CCOCC3)C2)c(=O)[nH]1 | -13.12 |
| CCN(C(=O)c1ccc2nnc(C3CCN(C(C)=O)C3)n2c1)C(C)C (stereo not drawn) | -2.519 |
| Cc1cc(N2CCOCC2)ccc1NC(C)c1nc(C(C)(C)C)no1 (stereo not drawn) | 111.3 |
| CCC(CO)N(Cc1cccnc1)Cc1ccc(-c2ccn[nH]2)s1 (stereo not drawn) | 4.35 |
| Cc1ccccc1OCC(=O)N1CCOC2(CNCCOC2)C1 (stereo not drawn) | -22.9 |
| Cc1cccc(N2CCCC3(C2)CN(S(C)(=O)=O)CCO3)c1 (stereo not drawn) | -0.08325 |
| CNC(=O)NCC(CO)Cc1cccc(OC(F)(F)F)c1 (stereo not drawn) | 137.5 |
| OC(COCc1cccs1)CSc1nnc2ccccn12 (stereo not drawn) | 9.754 |
| OC1CCN(C2CCN(c3ccc(Cn4ccnc4)cn3)CC2)CC1 | 89.01 |
| O=C(CCc1ccc(F)c(F)c1)N1CCCCC1Cn1cccn1 (stereo not drawn) | 87.24 |
| O=C(NCc1ccc(F)cc1)NCC1(N2CCOCC2)CCSC1 (stereo not drawn) | -10.73 |
| CCN1CCN(S(=O)(=O)c2c[nH]c(C(C)C)n2)c2ccccc21 | -17.2 |
| CCOc1ccc(C#N)cc1NCC(=O)OC | 115.5 |
| Cc1sc(C(=O)NC(C)C)cc1S(=O)(=O)N(C)C | 135.1 |
| CC(C)(C)C(=O)NCCC(=O)NS(=O)(=O)c1cccnc1 | 1.555 |
| CCC(C)NC(=O)c1ccc(NC(=O)CCCn2cncn2)c(C)c1 (stereo not drawn) | -0.8579 |
| Cc1cc(C(=O)N2CCN(c3nc4c(C)cccc4s3)CC2)no1 | 128.5 |
| O=C(O)C(F)(F)F.O=C(O)C(F)(F)F.c1cncc(-c2ccc3c(c2)CCC32CCN(Cc3ccco3)CC2)c1 | 99.06 |
| CN1CCOC(CNCc2coc(-c3cccs3)n2)C1 (stereo not drawn) | 12.46 |
| Cc1cc(N2CCN(Cc3ccc(-c4cc[nH]n4)o3)CC2)cc(C)n1 | 1.091 |
| c1cnc(N2CCN(Cn3nccc3-c3cccnc3)CC2)nc1 | 3.122 |
| CC(NC(=O)COCC(F)(F)F)c1nnc2n1CCCCC2 (stereo not drawn) | 88.58 |
| Cc1nc2c(c(NCCNC(=O)C(C)C)n1)Cc1ccccc1OC2 | 89.1 |

| SMILES | Percent Effect [%] |
| --- | --- |
| CC(C)(C)OCC1CN(Cc2cccs2)S(=O)(=O)c2cnccc2O1 (stereo not drawn) | 118.6 |
| CC(=O)N(C)Cc1ccccc1NCc1c(C)noc1C | 25.91 |
| Cc1nc(NC(=O)C(C)S(C)(=O)=O)sc1Cc1ccccc1F (stereo not drawn) | -3.086 |
| CCNC(=O)[C@@H]1C[C@H](N)CN1Cc1ccc(-c2cc[nH]n2)o1 | 2.507 |
| CCCSCC(=O)NS(=O)(=O)c1ccc2c(c1)OCCO2 | -7.969 |
| Cn1cc(CN2CCCCC2c2ccc(-c3cnn(C)c3)nc2)cn1 (stereo not drawn) | 49.11 |
| Cc1ccc(Oc2ccc(NC(=O)NCC3CCOC3)cn2)cc1C (stereo not drawn) | -4.291 |
| CCO[C@@H]1CCN(C(=O)c2cnc(C)cn2)[C@@H]1Cc1cnn(C)c1 | -1.532 |
| Cc1nc(CN2CCOC(Cn3cncn3)C2)nc2ccccc12 (stereo not drawn) | -10.51 |
| N#Cc1ccsc1C(=O)N1CCCCC1Cn1cccn1 (stereo not drawn) | -3.499 |
| Cc1nn(C)c2c(N3CCN(C(=O)NC4CCCCC4)CC3)ncnc12 | 8.343 |
| Cc1cccc(CN2C(=O)CC[C@@H]3[C@H]2CCN3Cc2ccc(F)cc2)n1.O=C(O)C(F)(F)F.O=C(O)C(F)(F)F | -9.661 |
| COCCOCCC(=O)Nc1c(-c2ccc(F)cc2)ncn1C | -3.986 |
| O=C1COc2ccc(C(=O)NS(=O)(=O)c3ccc(F)cc3F)cc2N1 | 1.32 |
| Cn1ccc(C(=O)N2CCCC(CNS(C)(=O)=O)C2)cc1=O (stereo not drawn) | -3.744 |
| COCCN1C[C@H]2CN(C(=O)NCc3ccccc3)CCN2C1=O | 8.785 |
| O=C([C@@H]1CCO[C@@H]2CCN(Cc3cccnc3)C[C@H]21)N1CCCCO1 | 13.27 |
| Cc1ccc(C(=O)N2CCC3(CCC(C(=O)NCC4CC4)O3)CC2)o1 (stereo not drawn) | 101.4 |
| CN(Cc1ccc(F)cc1)C(=O)CN1CCCC(Cn2cncn2)C1 (stereo not drawn) | -5.404 |
| CC(C)N(C)CC(=O)N1CCCC(n2ccnc2)C1 (stereo not drawn) | -10.62 |
| CC(C)N(C)C(=O)CN1C(=O)OC[C@@H]1c1ccccc1 | -15.23 |
| CC(C)(C)C(=O)N1CCC(COCc2ccccc2)C1 (stereo not drawn) | 14.31 |
| CCOC(=O)CSc1nnc(C(N)CC(C)C)o1.Cl (stereo not drawn) | 98.1 |
